Vaccinia Venus = qHTS for Stage-Specific Inhibitors of Vaccinia Orthopoxvirus: Venus Reporter Primary qHTS. Potency, µM (titrated, usually from 36.5 µM), usual class: inhibitors. 330,000 compounds, 0.46% hits. Vaccinia virus Venus reporter expression, fluorescence; calls by dose curve; tested in A549 cells; further: nearly all actives have a fitted effect of over 30% in size
VACV mCherry inh = qHTS for Stage-Specific Inhibitors of Vaccinia Orthopoxvirus: mCherry Reporter Primary qHTS | Vaccinia virus mCherry reporter infection, fluorescence | Potency, µM (doses to about 36.5 µM), hits mostly inhibitors | 310,000 compounds, 0.63% hits | AID 720579, 2013; calls by dose curve; tested in A549 cells; further: nearly all actives have a fitted effect of over 35% in size
HCV inhibitor = qHTS Assay for Inhibitors of Hepatitis C Virus (HCV); Huh7.5.1 HCVcc-Cre infection, luciferase reporter, 44 h; Potency, µM (highest dose often 41.8 µM), actives largely listed as inhibitors; 340,000 compounds, 3.4% hits; AID 651820, 2012; active means well fitted inhibition curve with a large enough effect; inconclusive means small, poorly fitted or top-dose-only effect, or another doubt; inactive means no such curve, though single readings can be large or run the other way
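Infectious HCV cell culture screen: compound-treated cells (1,000/well, pre-plated 4 h) are infected with HCVcc-Cre at roughly 0.5 moi and grown 44 h. Infection is quantified by luciferase signal after 15 min substrate incubation at room temperature.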
HCMV antiviral = qHTS Assay for inhibitors of the human cytomegalovirus (HCMV). HFF cells, HCMV-luciferase reporter, 72 h; stronger effect = lower value. activity change, negative = inhibition, % at 57.5 µM. 410,000 compounds, 4.5% hits; in the data active means activity change below about -60%; inconclusive means no clear call, values can overlap the other calls; inactive means above about -39%
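HFF cells seeded 16 h at 37C, treated with compounds, infected with luciferase-reporter HCMV at MOI 1 PFU/cell; luciferase read at 72 h post infection, normalized to buffer-only and Salinomycin controls.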
LASV entry inh = qHTS for Inhibitors of binding or entry into cells for Lassa Virus; Lassa virus pseudotype entry inhibition, cell reporter; Potency, µM (series often up to 37.9 µM), hits mostly inhibitors; 300,000 compounds, 1.2% hits; calls by dose curve; tested in HEK293 cells; further: nearly all actives have a fitted effect of over 50% in size
MARV entry inh = qHTS for inhibitors of binding or entry into cells for Marburg Virus; Marburg virus pseudotyped entry inhibition, cell reporter; Potency, µM (titrated, usually from 37.8 µM), most hits filed as inhibitors; 300,000 compounds, 1.8% hits; AID 540276, 2011; calls by dose curve; tested in HEK293 cells
Each line names hits and unclear results; the compound was inactive in the other large screens. This is a sample that favours compounds with a hit; in the whole collection about 7.8% have one here.

Cc1nn2c(=O)cc(COC(=O)c3ccc(NC(=O)c4ccc(C(C)(C)C)cc4)cc3)nc2s1	LASV entry inh inconclusive (no result: HCV inhibitor, MARV entry inh)
CCOc1ccc(NC(=O)c2cnn(-c3ccc(C)c(Cl)c3)c2C2CCNCC2)cc1	none (no result: HCV inhibitor, MARV entry inh)
O=C(N/N=C/C=C/c1ccccc1)c1n[nH]c2c1CCC2	Vaccinia Venus inconclusive, VACV mCherry inh inconclusive, MARV entry inh inconclusive
CCCCn1c(N)c(N(CC(C)C)C(=O)C2CC(=O)N(c3ccc4c(c3)OCCO4)C2)c(=O)[nH]c1=O (stereo not given)	HCV inhibitor inconclusive, MARV entry inh inconclusive
Cc1[nH]c2ccc3ccccc3c2c(=O)c1C/C=C/Cl	VACV mCherry inh inconclusive, HCV inhibitor inconclusive, HCMV antiviral -89
Cc1cccc(NC(=O)c2cccc(S(=O)(=O)N(C)c3ccccc3)c2)n1	HCV inhibitor inconclusive, LASV entry inh inconclusive, MARV entry inh inconclusive
COc1ccc(-c2nc3scc(CCNS(=O)(=O)c4ccc5c(c4)OCCO5)n3n2)cc1OC	none (no result: HCV inhibitor, MARV entry inh)
COc1cccc(C(=O)NC(c2ccc(Cl)cc2)c2cc(Cl)c3cccnc3c2O)c1 (stereo not given)	Vaccinia Venus inconclusive, VACV mCherry inh 10µM, HCMV antiviral inconclusive, LASV entry inh inconclusive (no result: HCV inhibitor, MARV entry inh)
O=C(NCCO)c1cc2c([nH]c3ccccc32)c(-c2ccc(F)cc2)n1	HCV inhibitor 11µM
COc1ccc(-n2nc([N+](=O)[O-])c(=NCCc3ccc(C)cc3)n2O)cc1	none
O=S(=O)(NCCc1csc2nc(-c3ccc(Cl)cc3)nn12)c1ccc2c(c1)OCCO2	none (no result: HCV inhibitor, MARV entry inh)
COc1ccc(-n2nc([N+](=O)[O-])c(=NCCc3ccc(OC)c(OC)c3)n2O)cc1	HCV inhibitor 13µM, HCMV antiviral inconclusive, LASV entry inh inconclusive, MARV entry inh inconclusive
N#Cc1nc(-c2ccco2)oc1N1CCN(c2ccccc2)CC1	HCMV antiviral -64.6, LASV entry inh inconclusive (no result: VACV mCherry inh)
Cc1ccc(N2CC(NC(=O)CCCc3ccccc3)CC2=O)cc1 (stereo not given)	none (no result: HCV inhibitor, MARV entry inh)
CCOC(=O)c1cc(-c2ccc(C)cc2)n(CCC(=O)NCc2ccccc2)c1C	none (no result: HCV inhibitor, LASV entry inh)
COC(=O)[C@@H]1[C@@H](C(=O)OC)C2(c3ccccc3-c3ccccc32)N(c2ccc(Cl)cc2)N1C#N	Vaccinia Venus inconclusive, VACV mCherry inh inconclusive, HCV inhibitor 1.78µM, HCMV antiviral -81.9, LASV entry inh inconclusive, MARV entry inh 10µM
Cc1ccc(S(=O)(=O)c2cnc(-c3ccccc3)[nH]c2=O)cc1	none (no result: HCV inhibitor, HCMV antiviral, LASV entry inh, MARV entry inh)
O=C(NCC1(N2CCOCC2)CCCC1)c1cnn(-c2ncc3c(n2)-c2ccccc2CC3)c1C1CC1	none (no result: HCV inhibitor, HCMV antiviral, LASV entry inh, MARV entry inh)
C[C@@H]1NS(=O)(=O)c2cccc(Cl)c2O[C@@H]1c1ccccc1	none (no result: Vaccinia Venus, VACV mCherry inh, HCV inhibitor, LASV entry inh, MARV entry inh)
COc1ccc2nc(Cl)c(C#N)cc2c1	none
CCS(=O)(=O)c1nc2ccccc2n1Cc1ccccc1Cl	HCV inhibitor inconclusive, HCMV antiviral -67 (no result: LASV entry inh, MARV entry inh)
Cc1c(C)n(Cc2ccccc2)c2ncnc(N)c12	HCV inhibitor 10µM, HCMV antiviral -60 (no result: Vaccinia Venus, VACV mCherry inh)
CC(C)C1(C)C(=O)N=C2C3=C(CCCC3)C(=O)N21 (stereo not given)	none (no result: Vaccinia Venus, VACV mCherry inh, HCV inhibitor, HCMV antiviral, LASV entry inh)
COc1cc(=O)n2c(c1C(=O)NC(C)c1ccco1)CCN(C(=O)c1ccc(F)cc1Cl)CC2 (stereo not given)	none (no result: HCV inhibitor, HCMV antiviral, LASV entry inh, MARV entry inh)
CCc1cccc2c(-c3ccccc3)nc(SCC(=O)Nc3ccccc3)nc12	HCMV antiviral inconclusive (no result: HCV inhibitor)
COc1cccc(C(=O)Nc2ccc(NC(=O)C(C)(C)C)cn2)c1	HCV inhibitor inconclusive, LASV entry inh 7.1µM, MARV entry inh 13µM
CC(=O)Nc1ccc(S(=O)(=O)NCc2cccnc2)cc1	LASV entry inh inconclusive
COC(=O)C1=C(C(=O)OC)[C@@H]2N(Cc3ccccc3)c3ccccc3[C@@]23C[C@@H](CO)N(C(=O)CC(C)C)C3=N1	none (no result: Vaccinia Venus, VACV mCherry inh, HCV inhibitor, HCMV antiviral, LASV entry inh)
CCC(C(=O)Nc1sc(C(N)=O)c(C)c1C(=O)OC)c1ccccc1 (stereo not given)	MARV entry inh 13µM (no result: LASV entry inh)
CCc1ccc(OCCNC(=O)c2ccccc2SCc2ccccc2)cc1	VACV mCherry inh inconclusive, HCV inhibitor inconclusive, HCMV antiviral -87.8, LASV entry inh inconclusive, MARV entry inh inconclusive
C/C(=N/NC(=O)CN(c1ccccc1)S(=O)(=O)c1ccccc1)c1ccccc1O	HCV inhibitor inconclusive, HCMV antiviral -98 (no result: Vaccinia Venus, VACV mCherry inh, LASV entry inh, MARV entry inh)
CCCCCc1ccc(S(=O)(=O)NCCc2ccncc2)cc1	HCV inhibitor 10µM, HCMV antiviral inconclusive (no result: Vaccinia Venus, VACV mCherry inh)

Bioassay records from PubChem.
